Assay outcomes from PubChem BioAssay.
Only a selection was taken, and hits are over-represented in it overall.
Pf apPOL block: Pf-apPOL inhibitors, biochemical, fluorescence; inhibition, % at 10 µM; Recombinant Pf-apPOL, molecular beacon fluorescence, 1.5 h; 210,000 tested, 0.25% active
mHTT CaM bind: mutant huntingtin-calmodulin interaction inhibitors – biochemical, AlphaScreen, primary screen | P42858 | AlphaScreen His-mHTT/GST-CaM binding, luminescence | inhibition, % at 15 µM | 190,000 tested, 3.6% active | AID 1671202, 2021;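 note: 0% = both proteins with DMSO and 100% = one protein alone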
* marks the source's active call; other numbers are inactive results; nt = no result given. Cut-off read from the data, not from the text of the source: active = inhibition above about 50%; inactive = the rest.

SMILES	Pf apPOL block	mHTT CaM bind
Cn1c(CN2CCN(C(=O)c3ccc([N+](=O)[O-])o3)CC2)nc2ccccc21	53*	-5
CC1=NN(c2ccccc2)C(=O)/C1=C/c1ccc(N2CCOCC2)cc1	7	78*
CCOc1ccc(N/C(=C(\C(Cl)=C(Cl)Cl)[N+](=O)[O-])n2nc(C)cc2C)cc1	-1	18
CCCC1c2ccc(C)n2CCN1C(=O)Nc1ccc(F)c(Cl)c1 (centres undefined)	2	90*
CCc1ccc(C2CC(c3ccccc3Cl)n3nc(N)nc3N2)cc1 (centres undefined)	-1	21
CSc1ccc(C2Nc3ccccc3NC3=C2C(=O)CC(c2ccccc2)C3)cc1 (centres undefined)	-10	49
Cc1cc(C2C(C#N)=C(N)N(c3cccc(C(F)(F)F)c3)C3=C2C(=O)CCC3)c(C)s1 (centres undefined)	-2	61*
COc1ccc(S(=O)(=O)N2CCC(CN3CCC(C)CC3)CC2)cc1OC	-1	-10
CCCNS(=O)(=O)c1ccccc1I	-4	nt
O=C(O)c1cccc2c1NC(c1ccc(Br)cc1)C1CC=CC21 (centres undefined)	-2	66*
CCOC(=O)CC1(NC(=O)N2CC3CCCN3c3ccccc32)CCCCC1 (centres undefined)	-3	64*
CC(C)C1C(=O)N(Cc2cn(CCC3OCCO3)nn2)CCS(=O)(=O)N1Cc1ccc(-c2ccc(F)cc2)cc1 (centres undefined)	-7	53*
O=[N+]([O-])c1cc(Oc2ccc3c(c2)CCC3)cc(-n2cnnn2)c1	nt	51*
CC(C)(C)C(=O)Nc1nnc(C2CC(=O)N(c3ccccc3)C2)o1 (centres undefined)	-1	4
CCn1c(SC)nnc1-c1nn(C)c2c1CN(C(=O)CCC1CCCC1)CC2	-2	15
CN(C)c1ccc(N2C(=O)c3ccccc3NC2c2ccc3c(c2)OCO3)cc1 (centres undefined)	6	6
Cc1ccc(NC(=O)C(=O)NCCCn2ccnc2)cc1F	-8	17
COc1ccc(Nc2nc(-c3ccccn3)cs2)cc1	-5	99*
CCc1cc2c(=O)c(-c3nc4ccccc4n3C)c(C(F)(F)F)oc2cc1O	-1	97*
c1ccc(C(c2c[nH]c3ccccc23)c2c[nH]c3ccccc23)nc1	-10	74*
O=C(C1CCCCC1)N1CCCC2(CC(c3cccc(Cl)c3)=CO2)C1 (centres undefined)	-2	36
O=C(Cc1ccccc1Cl)N1CCc2[nH]nc(C(=O)N3CCCCC3)c2C1	-1	-5
N=C1S/C(=C\c2ccc(-c3ccc(F)c(Cl)c3)o2)C(=O)N1c1nccs1	1	15
COc1cc(OC)c(C=Nc2ccccc2)cc1Br	-2	4
COC(=O)c1ccc(C(=O)N2CCCC(c3nnc(C(F)(F)F)o3)C2)cc1 (centres undefined)	-1	-11
SMILES	Pf apPOL block	mHTT CaM bind
CCc1ccc(C2=CC(c3ccc(OC)c(OC)c3OC)n3ncnc3N2)cc1 (centres undefined)	-3	35
COc1ccc(-c2ccc3nc(N4CCC(C(=O)NC(C)C)CC4)sc3n2)cc1	-5	14
CCN1CCN(C2CCN(C(=O)c3ccc(C)cc3)CC2)C1=O	-5	-9
Cc1cc2ccccc2n1CCNS(=O)(=O)c1ccc(Cl)cc1	-3	22
COc1ccc(NC(=O)N2CCCC2c2cccc(F)c2)cc1OC (centres undefined)	-6	-3
NCCNc1ccc([N+](=O)[O-])cc1C(=O)Nc1cccc(Cl)c1	12	28
Cc1ccccc1CN1C(=O)/C(=C/C(=O)NCCc2ccccc2)Sc2ccccc21	-16	51*
N#C/C(=C\c1ccc([N+](=O)[O-])cc1)c1nc(C2CC2)cs1	55*	4
CC1(C)C(C=C(Cl)Cl)C1C(=O)Nc1ccccc1Cl (centres undefined)	1	-1
O=C1[C@H](Cc2ccccc2)NC/C=C\C[C@@H](c2ccc(Cl)cc2)N1Cc1ccc(Cl)cc1	1	99*
CCCn1c(C2CCN(C(=O)c3ccc(C)c(N4CCCC4=O)c3)C2)nc2cccnc21 (centres undefined)	0	1
CCCCC(C(=O)O)n1c(O)c(C=C2C=Nc3ccccc32)sc1=S (centres undefined)	25	100*
COC(=O)c1cnc2nc(C)ccc2c1Nc1ccc(Cl)cc1C	1	85*
Cc1ccccc1-n1[nH]c(C)c(C=Nc2cc([N+](=O)[O-])cc([N+](=O)[O-])c2O)c1=O	-2	53*
O=C(Nc1ccc(Cl)c(Cl)c1)c1ccc(F)c(S(=O)(=O)NCc2ccc(F)cc2)c1	-7	0
NC(=Nc1nc(=O)c2ccccc2s1)NC(=O)c1cccc(Br)c1	3	-6
C#CCOc1c(Cl)cc(/C=C2\C(=O)ON=C2C)cc1OCC	-1	22
Cc1cc(C(=O)NC(c2ccccc2)c2ccccc2)nc2cc(C(C)(C)C)nn12	0	-73
CCOc1ccc(NC(=O)N2CCC3(CC2)c2cccn2-c2ccc(C)cc2N3CC)cc1	-3	52*
CC(C)c1ccc(CN2CC(C(=O)Nc3ccccc3)CC2=O)cc1 (centres undefined)	-3	12
Cc1ccc(N2CC(C(=O)Nc3ccc(F)cc3)CC2=O)cc1Cl (centres undefined)	-1	-16
CCCCCNC(=O)C1CC(=O)N(CCc2c[nH]c3ccc(F)cc23)C1 (centres undefined)	-1	2
COc1ccc(S(=O)(=O)n2cc([N+](=O)[O-])cn2)cc1OC	-8	100*
CC(=O)N1CCC2(CC1)N=C(c1ccccc1O)CC(c1ccccc1O)N2 (centres undefined)	-1	47
Cc1noc(C)c1C(=O)NCc1cc(F)cc2c1OCOC2	-5	nt
SMILES	Pf apPOL block	mHTT CaM bind
COc1ccccc1CNC(=O)CSc1ccc(-c2ccc(-n3ccnc3)cc2)nn1	-8	8
Cc1cc(C)c(S(=O)(=O)N2CCCC2c2nc(-c3ccc(F)cc3)no2)cc1C (centres undefined)	6	-18
CC(C)N1CCC2(CC1)N=C(c1cc(Cl)ccc1O)CC(c1ccccc1O)N2 (centres undefined)	5	32
CCC(=O)N1CCC2(CC1)NC(=O)c1cc(C)ccc1N2	0	-9
Cc1[nH]n(-c2ccccc2)c(=O)c1C=Nc1cc(Br)ccc1O	1	89*
Cc1nnc(N2C(=O)C(O)=C(C(=O)c3ccco3)C2c2cccc([N+](=O)[O-])c2)s1 (centres undefined)	-5	1
CCN1CCC2(CC1)N=C(c1cc(Cl)ccc1O)CC(c1ccc(OC)cc1)N2 (centres undefined)	-3	100*
CCC(=O)N(c1ccccc1)C1CC(C)Nc2ccccc21 (centres undefined)	0	16
CCOc1ccc(C(=O)N2CCc3c(c(C(=O)NCc4ccc(F)cc4)nn3C)C2)cc1	-10	-9
O=C(c1cccc(F)c1)N(CCCn1ccnc1)c1nc2c(F)cccc2s1	-7	26
COc1ccc(CNC(=O)NCCOc2cc(C)cc(C)c2)cc1OC	-8	-8
